# Sampled rows, rich in hits. Any-hit rate of the full collection: about 7.3%.
# SMN2 splice enh – qHTS Assay for Enhancers of SMN2 Splice Variant Expression; HEK293 SMN2-luciferase splicing reporter, luminescence, 30-36 h; Potency, µM (highest dose often 46.1 µM), for inactives: at the top dose activity change, positive = activation, hits mostly activators; 210,000 compounds, 2.8% hits; AID 1458, 2008; further: % of control where 0% means no effect; nearly all actives have a fitted effect of over 55% in size
#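 HEK293 cells carry an SMN2 minigene-luciferase reporter in which exon 7 inclusion puts luciferase in frame. Cells were seeded at 2000 cells/well, attached for 10-12 hours, then exposed to compounds for 30-36 hours at 37C before ONE-Glo luminescence.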
# NPC1 prom act – qHTS Assay for NPC1 Promoter Activators; AID 485313, 2010; 320,000 compounds, 2.4% hits; Huh7 NPC1 promoter luciferase reporter, 24 h; Potency, µM (doses to about 9.22 µM), inactives show top-dose activation, actives largely listed as activators; further: % of control where 0% means no effect; nearly all actives have a fitted effect of over 60% in size
#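 Luciferase expression driven by the NPC1 promoter was measured in stably transfected Huh7 cells after a 24 h compound incubation, using a luciferase reagent and a luminescence read.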
# Rab9 promoter act – qHTS Assay for Rab9 Promoter Activators. AID 485297, 2010. Huh7 Rab9 promoter-luciferase reporter, luminescence, 24 h. 320,000 compounds, 2.8% hits. Potency, µM (doses to about 9.22 µM), for inactives: at the top dose activation, negative = inhibition, actives largely listed as activators; further: % of control where 0% means no effect; nearly all actives have a fitted effect of over 60% in size
#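 Measured in stably transfected Huh7 cells bearing a Rab9 promoter–luciferase construct: 24 h compound treatment at 37 °C, followed by luminescence detection.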
# Luc counter – Counterscreen for Luciferase (Kinase-Glo TM) Inhibition; Luciferin 4-monooxygenase (Photuris pensylvanica), Q27757; Kinase-Glo luciferase, ATP luminescence, 8 min; Potency, µM (titrated, usually from 38.3 µM), without a hit: top-dose activity change, negative = inhibition, most hits filed as inhibitors; 200,000 compounds, 0.28% hits; AID 1379, 2008; further: on the % scale 0 is the no-effect control and ±100 the full control effect; nearly all actives have a fitted effect of over 60% in size
#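 Compounds were added to a substrate mix at pH 7.2 (50 mM imidazole, 10 uM ATP, within the enzyme's linear range), followed by Kinase-Glo detection reagent; luminescence was measured after 8 minutes at ambient temperature.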
# FLuc counter – qHTS profiling assay for firefly luciferase inhibitor/activator using purifed enzyme and Km concentrations of substrates (counterscreen for miR-21 project); Luciferin 4-monooxygenase (Photinus pyralis), P08659; purified FLuc, Km substrates, luminescence inhibition; Potency, µM (series often up to 57.5 µM), inactives show top-dose activity change, negative = inhibition, actives largely listed as inhibitors; 360,000 compounds, 6.9% hits;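 further: plate controls were vehicle for no effect and reference inhibitor for full effect; nearly all actives have a fitted effect of over 55% in size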
# Target sequence (P08659 whole entry, looked up): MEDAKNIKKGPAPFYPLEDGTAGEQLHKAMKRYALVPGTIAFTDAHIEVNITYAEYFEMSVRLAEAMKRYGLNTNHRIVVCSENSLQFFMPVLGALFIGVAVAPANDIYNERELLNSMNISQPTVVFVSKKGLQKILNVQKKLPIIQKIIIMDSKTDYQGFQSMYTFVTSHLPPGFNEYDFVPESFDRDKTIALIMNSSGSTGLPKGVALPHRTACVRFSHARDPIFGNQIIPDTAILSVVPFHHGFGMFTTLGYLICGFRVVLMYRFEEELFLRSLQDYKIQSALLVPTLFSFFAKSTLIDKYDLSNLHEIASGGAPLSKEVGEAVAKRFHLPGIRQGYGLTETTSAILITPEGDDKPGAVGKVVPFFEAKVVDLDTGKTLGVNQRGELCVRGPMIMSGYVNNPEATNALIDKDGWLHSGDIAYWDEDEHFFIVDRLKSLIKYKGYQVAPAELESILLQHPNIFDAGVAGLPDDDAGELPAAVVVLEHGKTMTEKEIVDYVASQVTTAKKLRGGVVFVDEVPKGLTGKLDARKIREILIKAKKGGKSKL
#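 Purified P. pyralis luciferase (10nM final) with 10uM D-luciferin and 10uM ATP (Km levels) in 50mM Tris acetate pH 7.5, 10mM Mg acetate, 0.01% Tween-20, 0.05% BSA; qHTS 6-point titration, ~60 µM downward; luminescence read.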
# ELG1 genotox – qHTS screen for small molecules that induce genotoxicity in human embryonic kidney (HEK293T) cells expressing luciferase-tagged ELG1. Potency, µM (top dose mostly 46 µM), for the others: top-dose activity change, positive = activation, actives largely listed as activators. 330,000 compounds, 1.3% hits. HEK293T ELG1-luciferase reporter, luminescence, 16 h. AID 504466, 2011; further: % of control where 0% means no effect; nearly all actives have a fitted effect of over 60% in size
#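 ELG1-luciferase HEK293T cells, 2,000/well; compound pinned in; 16 hr, 37 °C, 5% CO2; ONE-Glo, 30 min RT; luminescence on CCD imager.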
# An asterisk follows results filed as active; ? = inconclusive; / = no result shown; ! = not active in a repeat; [ ] = another dose, or the depositor's remark. The call rests on the fitted dose curve; in most records, active means well fitted curve in the direction sought with a large enough effect; inconclusive means small, poorly fitted or top-dose-only effect, or another doubt; inactive means no such curve, though single readings can be large; an effect the other way counts as inactive or inconclusive. Potency means the concentration at half of the fitted maximal effect.
SMILES,SMN2 splice enh,NPC1 prom act,Rab9 promoter act,Luc counter,FLuc counter,ELG1 genotox
Cc1occc1-c1nc(-c2ccncc2)no1,?,13%,10%,-23%,?,18µM*
O=C(Nc1ccc(N2CCCCC2)cc1)c1cccnc1Cl,-6%,22%,?,-5%,?,21µM*
CCCC1(C)Nc2ccccc2-c2nc3ccccc3n21 (configuration not stated),-5%,23%,?,-3%,19µM*,18%
Nc1nc(-c2ccc3ccccc3c2)cc(-c2cc(-c3ccc4ccccc4c3)nc(N)n2)n1,-2%[9.22 µM],/,/,-1%[7.66 µM],/,/
O=C(CSc1nccn1Cc1ccccc1)Nc1ccc2c(c1)OCCO2,/,/,/,/,13µM*,/
COc1ccc(OC)c2c1sc(=NC(=O)c1ccco1)n2C,28%,17%,4%,-2%,-2%,?
CN(C(=O)c1ccco1)c1nc(-c2ccccc2)cs1,/,2.5µM*,2µM*,/,5.4µM*,?
COc1ccc(CNC(=O)C2CCN(c3nc4ccc(C)cc4[nH]3)CC2)cc1,/,/,/,/,-15%,/
CCSc1nc2sc3c(c2c(=O)n1-c1ccc(C)cc1)CCCC3,-5%,/,/,/,-12%,/
Cc1ccc(NC(=O)N/C=C/c2ccccc2)cc1,14µM*,0.89µM*,1.4µM*,0%,2.1µM*,?
Cc1ccc(C(=O)c2coc3ccc(O)c(Cl)c23)cc1,-1%,16%,-2%,-1%,19µM*,?
c1ccc(CSc2nnc(-c3cccnc3)o2)cc1,?,?,?,-2%,?,?
Oc1ccc(/C=N/N=C/c2ccc(O)c(O)c2)cc1O,/,-6%,-2%,/,15µM*,11%
CCc1ccc(NC(=O)C2(c3cccs3)CCOCC2)cc1,/,/,/,/,-10%,/
CSc1ncccc1C(=O)OCC(=O)c1ccc(Br)s1,2%,0%,9%,-4%,12µM*,-2%
COc1ccc(N=C2C(=O)Nc3ccccc32)cc1,-4%,1%,1%,-1%,-19%,8%
C=CC(=O)Nc1sc2c(c1C(N)=O)CCCC2,/,-12%,-3%,/,?,4%
O=C(/C(=C/c1ccc(Cl)cc1)c1nc2ccccc2[nH]1)c1cccs1,-75%,0%,-52%,-3%,?,?
CCOC(=O)c1ccc(N=C2S/C(=C\c3cc(C)n(-c4cccnc4)c3C)C(=O)N2C)cc1,10%,-2%,1%,18%,3%,-1%
O=C(CN1CCCC1)Nc1nc(-c2ccc3c(c2)CCN3C(=O)c2ccccc2F)cs1,/,20%,13%,/,24µM*,-15%
Nc1ccc(C(=O)C[C@H](N)C(=O)O)cc1O,-4%[9.22 µM],/,/,-8%[7.66 µM],/,/
O=C(c1ccc(Cl)cc1)c1cnc(-c2ccccc2)s1,3%,2.2µM*,2.8µM*,-6%,?,13%
CN(C)S(=O)(=O)c1cccc(NC(=O)COC(=O)/C=C/c2ccc3c(c2)OCO3)c1,6%,-1%,5%,1%,12µM*,10%
O=C(C1CCN(S(=O)(=O)Cc2ccccc2)CC1)N1CCN(c2ccc(F)cc2)CC1,/,/,/,/,-1%,/
Cc1ccc(N2CN=C(c3ccccc3)NC2=S)cc1,27%,?,?,-4%,9.5µM*,15µM*
SMILES,SMN2 splice enh,NPC1 prom act,Rab9 promoter act,Luc counter,FLuc counter,ELG1 genotox
CC[C@H]1CC[C@H]2[C@@H]3CC=C4C[C@H](OC(C)=O)[C@@H](N)C[C@@]4(C)[C@H]3CC[C@@]12C,0%[9.22 µM],/,/,-2%[7.66 µM],/,/
CC(C)(C)C(=O)Nc1nc2ccc(S(C)(=O)=O)cc2s1,7.9µM*,?,1.8µM*,-1%,?,6%
COc1nc(Nc2ccc(C(C)C)cc2)nc(OC)n1,?,25%,20%,-4%,?,16%
Cc1cc(C)c(S(=O)(=O)NCCc2sc(-c3cccnc3)nc2C)c(C)c1,/,/,/,/,-6%,/
Cc1ccc(NC(=O)N/C=C/c2ccco2)c(C)c1,10%,1%,-1%,4%,?,4%
CCCn1cnc2cc(NCc3cccs3)ccc21,/,?,?,/,19µM*,?
COCc1nnc(NC(=O)c2ccc(OC)cc2OC)s1,11µM*,2.5µM*,2.5µM*,-1%,8.5µM*,8.2µM*
COc1ccc(OC)c(CNC(=O)Nc2cn(CC(C)C)c(=O)c3ccccc23)c1,/,/,/,/,-8%,/
c1csc(-c2ccc3ccccc3n2)c1,21%,?,?,-9%,7.6µM*,?
Fc1ccc(-c2cn3cc(C(F)(F)F)cc(Cl)c3n2)cc1,13µM*,?,4.5µM*,-6%,1.7µM*,?
COC(=O)c1ccc(Nc2cc(C)nc3ccc(C)cc23)cc1,/,-29%,-17%,/,3%,-4%
COCCCNC(=O)c1ccc(Cn2c(=O)c3ccccc3n(CC(=O)Nc3c(C)cccc3C)c2=O)cc1,?,/,/,/,-2%,/
Cc1cccc(NC(=S)NNC(=O)c2csc(C)c2)c1,/,14%,?,-2%,8.5µM*,14%
Cc1nn(C(=O)c2ccccc2)c(C)c1Sc1ccc(Cl)cc1,-10%,/,/,/,-6%,/
COC(=O)c1ccc(/C=N/OCC(=O)NC2CCCC(C)C2C)cc1 (configuration not stated),-74%,-6%,-1%,6%,-7%,-11%
c1ccc(-c2csc(Nc3ccccn3)n2)cc1,/,2.2µM*,1.3µM*,/,1.3µM*,2.9µM*
COC(=O)c1sccc1NC(=O)Nc1ccc(OC)c(OC)c1,/,-1%,-1%,/,?,-3%
CS(=O)(=O)N1CCc2cc(-c3csc(NC(=O)Cc4cccs4)n3)ccc21,/,-20%,-18%,2%,?,-22%
COc1ccc(NC(=O)/C=C2\SC(=O)NC2=O)cc1,23%,6%,-1%,2%,12µM*,12%
O=C(O)c1cc(S(=O)(=O)Nc2cccc(F)c2)ccc1Cl,/,/,/,4%,/,/
COc1ccc2cc(-c3cc(C(=O)O)c4ccccc4n3)ccc2c1,?,0.11µM*,?,7.9µM*,0.067µM*,?
